# Results taken from PubChem BioAssay (NCATS).
# Records with an inconclusive call do not appear. Entries that show only a call come without a potency. Calls of active or inactive are those of the source. Unless noted, calls follow the shape of the dose curve; as a rule, active = well fitted curve in the direction sought with a large enough effect; inconclusive = small, poorly fitted or top-dose-only effect, or another doubt; inactive = no such curve, though single readings can be large; an effect the other way counts as inactive or inconclusive.
# Columns and labels:
# [1] = AP1 Signaling Pathway (AID 357; active = well fitted curve in either direction with a large enough effect, not every such curve was filed as active;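 also: ME-180 reporter cells stimulated with EGF at its EC50 level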)
# Outline: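 First, ME-180 AP-1-bla cells were cultured overnight at 37 °C in low-serum Opti-MEM. Next, titrated compounds with EC50 EGF were incubated 5 hours. Finally, CCF4 was added for 2.5 hours and the 460/530 nm ratio recorded.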
# [2] = NFAT Signaling Pathway (AID 444; active = well fitted curve in either direction with a large enough effect, not every such curve was filed as active;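 also: carbachol stimulus at about its EC50 of 1 µM final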); conditions: Jurkat NFAT-bla M1, carbachol, beta-lactamase ratio, 5 h; at 17.2 µM (top of the series) unless noted
# Outline: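 Read-out: CCF4 FRET ratio (460 nm/530 nm) after 1 h RT dye loading, used for %activity and AC50 from titration series. Cells: Jurkat NFAT-β-lactamase/M1 line, treated with compound plus 1 uM carbachol for 5 h, 37 °C.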
# [3] = Stat Signaling Pathway (AID 446; active = well fitted curve in either direction with a large enough effect, not every such curve was filed as active;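 also: ME-180 cervical cancer cells given 40 pM IL-6 alongside compound; SIE-controlled beta-lactamase reporter measured as 460/530 nm FRET emission ratio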)
# Outline: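 Normalization used AC90 stimulation (300 pM IL-6) and AC90 inhibition (125 nM pan-JAK inhibitor at 40 pM IL-6). The underlying signal is SIE-driven beta-lactamase in ME-180 cells after 5 h IL-6 exposure with compound.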
# [4] = target: Glucocorticoid receptor (Homo sapiens) (UniProt P04150); assay: GR-GFP Redistribution (AID 450;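 active = compounds whose dose series gives a full or clear partial fitted curve of increased nuclear translocation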; also: potency is read from the fitted curve at half-maximal effect); conditions: U2OS GR-GFP nuclear translocation, laser cytometry, 2 h
# Glucocorticoid receptor (Homo sapiens), sequence (P04150 whole entry, looked up, the tested form may be a part): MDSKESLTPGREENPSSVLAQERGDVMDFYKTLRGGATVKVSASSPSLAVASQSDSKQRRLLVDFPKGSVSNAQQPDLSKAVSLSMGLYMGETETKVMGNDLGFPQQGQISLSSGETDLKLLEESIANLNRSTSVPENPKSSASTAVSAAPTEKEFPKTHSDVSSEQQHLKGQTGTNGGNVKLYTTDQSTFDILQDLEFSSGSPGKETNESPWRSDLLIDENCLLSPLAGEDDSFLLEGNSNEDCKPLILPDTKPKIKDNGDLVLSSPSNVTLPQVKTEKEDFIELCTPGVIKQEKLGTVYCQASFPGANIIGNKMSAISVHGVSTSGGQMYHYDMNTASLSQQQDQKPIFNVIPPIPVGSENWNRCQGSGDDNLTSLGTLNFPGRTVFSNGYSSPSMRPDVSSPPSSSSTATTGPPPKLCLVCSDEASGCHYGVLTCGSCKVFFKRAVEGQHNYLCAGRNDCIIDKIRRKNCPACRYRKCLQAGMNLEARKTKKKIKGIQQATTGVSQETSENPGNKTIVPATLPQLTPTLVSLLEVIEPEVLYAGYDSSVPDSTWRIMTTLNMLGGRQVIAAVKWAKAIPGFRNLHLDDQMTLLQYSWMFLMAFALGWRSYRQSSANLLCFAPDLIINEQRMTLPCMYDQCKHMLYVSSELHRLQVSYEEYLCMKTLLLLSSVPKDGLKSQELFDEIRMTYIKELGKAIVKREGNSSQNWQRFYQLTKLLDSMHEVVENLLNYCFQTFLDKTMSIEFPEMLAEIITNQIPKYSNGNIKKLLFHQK
# [5] = target: Glucocorticoid receptor (Homo sapiens) (UniProt P04150); assay: GR-EFC Redistribution (AID 451; calls by dose curve; also: potency is read from the fitted curve at half-maximal effect); conditions: CHO-K1 GR-EFC translocation, beta-gal luminescence, 2 h
# Outline: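 Translocation of GR-ED fusion to nuclear EA restores b-gal, read by luminescence after 1 h room-temperature detection. Engineered CHO-K1 biosensor cells, 1,000/well, exposed 2 h at 37 C to titrations up to 46 uM final.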
# [6] = target: Mitogen-activated protein kinase 10 (Mus musculus) (UniProt Q61831); assay: JNK3 AlphaScreen Assay (AID 530; active = well fitted curve in either direction with a large enough effect, not every such curve was filed as active;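 also: kinase came from lysate of stimulated human HepG2 cells; signal reports phosphorylation of biotinylated GST-cJun 1-79 at Ser73 with 10 µM ATP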)
# Outline: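 qHTS titrations with 15 min compound pre-incubation before adding ATP (10 uM final). Read-out: AlphaScreen of Ser73-phosphorylated biotin-GST-cJun using HepG2 lysate JNK3 activated by IL-1β and TNFα.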
# [7] = target: 3',5'-cyclic-AMP phosphodiesterase 4B (Homo sapiens) (UniProt Q07343); assay: qHTS Assay for Inhibitors of PDE-IV (AID 607; active = well fitted activation curve with a large enough effect in the main read-out, with a control signal flat, not every such curve was filed as active)
# 3',5'-cyclic-AMP phosphodiesterase 4B (Homo sapiens), sequence (Q07343 whole entry, looked up): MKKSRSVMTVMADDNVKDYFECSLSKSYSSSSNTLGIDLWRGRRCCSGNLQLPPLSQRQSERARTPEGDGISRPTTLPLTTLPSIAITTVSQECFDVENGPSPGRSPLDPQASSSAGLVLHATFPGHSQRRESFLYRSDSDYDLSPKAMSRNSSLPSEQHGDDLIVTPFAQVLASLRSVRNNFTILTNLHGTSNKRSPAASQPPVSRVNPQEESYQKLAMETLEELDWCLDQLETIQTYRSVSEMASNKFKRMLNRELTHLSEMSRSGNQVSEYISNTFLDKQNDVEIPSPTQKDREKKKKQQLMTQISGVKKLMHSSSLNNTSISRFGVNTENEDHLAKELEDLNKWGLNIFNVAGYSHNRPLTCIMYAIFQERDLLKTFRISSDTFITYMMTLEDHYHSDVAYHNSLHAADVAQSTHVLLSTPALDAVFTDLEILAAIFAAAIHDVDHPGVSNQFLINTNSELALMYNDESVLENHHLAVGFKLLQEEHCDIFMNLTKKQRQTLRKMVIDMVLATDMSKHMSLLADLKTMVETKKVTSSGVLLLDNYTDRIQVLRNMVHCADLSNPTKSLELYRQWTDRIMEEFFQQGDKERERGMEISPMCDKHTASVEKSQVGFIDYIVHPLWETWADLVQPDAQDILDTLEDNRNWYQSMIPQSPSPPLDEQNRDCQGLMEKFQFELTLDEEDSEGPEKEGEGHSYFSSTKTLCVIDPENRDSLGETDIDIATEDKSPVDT
# Outline: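 HEK293 ACTOne cells with CNG channel (1000/well), endogenous PDE4; membrane potential dye, compounds up to 22.9 uM final. Fluorescence Ex 535/Em 590; RO 20-1724 (100 uM final) as reference.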
# [8] = qHTS Assay for Lipid Storage Modulators (AID 1519; calls by dose curve); conditions: Drosophila S3 cells, BODIPY lipid droplet/cell ratio, laser cytometry, cells loaded with oleic acid
# Outline: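 Cells seeded at 5,000 per well were treated with compounds over a concentration series and loaded with oleic acid (400 uM, as added). Lipid droplet fluorescence (488 nm excitation, 500-530 nm channel) was read by laser-scanning cytometry and normalized to 20 uM Triacsin C.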
# [9] = target: Ubiquitin carboxyl-terminal hydrolase 1 (Homo sapiens) (UniProt O94782); assay: Inhibitors of USP1/UAF1: Pilot qHTS (AID 504865);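 also: rhodamine fluorescence freed from ubiquitin-rhodamine substrate followed over time; top concentration of the series differs between compounds; nearly all actives have a fitted effect of over 35% in size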
# Ubiquitin carboxyl-terminal hydrolase 1 (Homo sapiens), sequence (O94782 whole entry, looked up): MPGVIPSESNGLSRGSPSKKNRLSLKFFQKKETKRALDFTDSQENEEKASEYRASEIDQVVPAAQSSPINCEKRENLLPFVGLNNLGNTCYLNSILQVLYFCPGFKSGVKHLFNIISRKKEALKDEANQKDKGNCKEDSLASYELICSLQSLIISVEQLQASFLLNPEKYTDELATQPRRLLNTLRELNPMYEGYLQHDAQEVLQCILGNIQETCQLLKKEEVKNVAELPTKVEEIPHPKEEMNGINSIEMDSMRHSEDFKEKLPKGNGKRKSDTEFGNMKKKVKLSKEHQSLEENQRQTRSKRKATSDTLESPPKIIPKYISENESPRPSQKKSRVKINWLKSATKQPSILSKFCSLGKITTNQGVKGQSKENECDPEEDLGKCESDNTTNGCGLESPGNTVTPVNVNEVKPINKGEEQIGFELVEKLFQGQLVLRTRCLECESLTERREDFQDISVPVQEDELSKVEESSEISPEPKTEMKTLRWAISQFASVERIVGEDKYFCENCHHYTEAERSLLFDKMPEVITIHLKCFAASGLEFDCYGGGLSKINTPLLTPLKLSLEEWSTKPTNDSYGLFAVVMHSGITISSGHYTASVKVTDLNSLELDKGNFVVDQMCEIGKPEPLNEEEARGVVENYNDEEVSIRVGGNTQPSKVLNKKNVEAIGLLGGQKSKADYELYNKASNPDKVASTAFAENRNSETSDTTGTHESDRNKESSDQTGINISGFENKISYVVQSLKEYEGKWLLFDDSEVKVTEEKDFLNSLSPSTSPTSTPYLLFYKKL
# Outline: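 USP1/UAF1 complex (1nM) preincubated with compound 15 min at room temperature, then Ub-Rho substrate (150nM final) added. Fluorescence read kinetically at 480/540 nm, 6 reads every 60 seconds. Buffer: 50mM HEPES pH 7.8, 0.5mM EDTA, 0.1 mg/ml BSA, 1mM TCEP, 0.01% Tween-20.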
# [10] = S16 Schwann cell viability assay (CellTiter-Glo assay) (AID 624031);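 also: cellular ATP luminescence as a viability measure; nearly all actives have a fitted effect of over 70% in size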
# Outline: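 Native S16 rat Schwann cells, 500-750 cells/well in DMEM with 10% FBS, dosed with compound after overnight culture and incubated 24h at 37 degree Celsius/5% CO2. Viability by CellTiter-Glo luminescence; % activity normalized to no-cell wells and DMSO-treated cells.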
# [11] = qHTS profiling for inhibitors of Plasmodium falciparum proliferation (AID 504749); also: nearly all actives have a fitted effect of over 60% in size; conditions: P. falciparum in erythrocytes, SYBR Green DNA, 72 h, at 12.8 µM (top of the series)
# Outline: (§1)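 SYBR Green fluorescence of parasite DNA, read after lysis and overnight dark incubation, measured growth over 72 h in erythrocyte culture at 0.3% parasitemia and 2.5% hematocrit. Data normalised to DMSO and 0.29 uM artemisinin, with plate-drift correction.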
# AS120 = assay: as above; conditions: P. falciparum in erythrocytes, SYBR Green DNA, 72 h; series mostly up to 12.8 µM
# Outline: as §1
# C2A = assay: as above; conditions: P. falciparum in erythrocytes, SYBR Green DNA, 72 h; series mostly up to 12.8 µM
# Outline: as §1
# CP237 = assay: as above; conditions: P. falciparum in erythrocytes, SYBR Green DNA, 72 h; series mostly up to 12.8 µM
# Outline: as §1
# CP238 = assay: as above; conditions: P. falciparum in erythrocytes, SYBR Green DNA, 72 h; series mostly up to 12.8 µM
# Outline: as §1
# CP252 = assay: as above; conditions: P. falciparum in erythrocytes, SYBR Green DNA, 72 h; series mostly up to 12.8 µM
# Outline: as §1
# FAB9 = assay: as above; conditions: P. falciparum in erythrocytes, SYBR Green DNA, 72 h; series mostly up to 12.8 µM
# Outline: as §1
# HB3 = assay: as above; conditions: P. falciparum in erythrocytes, SYBR Green DNA, 72 h; series mostly up to 12.8 µM
# Outline: as §1
# JCK = assay: as above; conditions: P. falciparum in erythrocytes, SYBR Green DNA, 72 h; series mostly up to 12.8 µM
# Outline: as §1
# PAD = assay: as above; conditions: P. falciparum in erythrocytes, SYBR Green DNA, 72 h; series mostly up to 12.8 µM
# Outline: as §1
# [12] = measured here: cell count channel max response
# [13] = measured here: lipid channel max response
compound,measurement,setting,value
CC(C)n1c(/C=C\[C@@H](O)C[C@@H](O)CC(=O)O)c(-c2ccc(F)cc2)c2ccccc21,outcome,[1],inactive
same,"activity change, negative = inhibition",[2],6.57% (inactive)
same,outcome,[3],inactive
same,Potency,[4],> 20.6 µM (inactive)
same,Potency,[5],> 20.6 µM (inactive)
same,Potency,[6],inactive
same,outcome,[7],inactive
same,"activity change, negative = inhibition",[8]; at 25.7 µM (top of the series),-2.74% (inactive)
same,max response,[8]; [12],-6.17%
same,max response,[8]; [13],-6.63%
CCCC(=O)Nc1ncnc2c1ncn2[C@@H]1O[C@H]2COP(=O)(O)O[C@@H]2[C@@H]1OC(=O)CCC,outcome,[1],inactive
same,outcome,[3],inactive
same,Potency,[4],> 20.6 µM (inactive)
same,Potency,[5],> 20.6 µM (inactive)
same,Potency,[6],inactive
same,outcome,[7],inactive
same,"activity change, negative = inhibition",[8]; at 25.7 µM (top of the series),-1.42% (inactive)
same,max response,[8]; [12],-2.67%
same,max response,[8]; [13],-4.54%
same,Potency,[9],inactive
C#C[C@@]1(OC(C)=O)CC[C@@H]2[C@@H]3CCC4=C[C@@H](OC(C)=O)CC[C@H]4[C@H]3CC[C@]21C,outcome,[1],inactive
same,outcome,[3],inactive
same,Potency,[4],> 20.6 µM (inactive)
same,Potency,[5],> 20.6 µM (inactive)
same,Potency,[6],inactive
same,"activity change, negative = inhibition",[8]; at 25.7 µM (top of the series),-2.38% (inactive)
same,max response,[8]; [12],-9.18%
same,max response,[8]; [13],-9.18%
same,Potency,[9],inactive
CC1=CC(=O)C2=C(C)CC[C@@H]3[C@@H](OC(=O)[C@H]3C)[C@H]12,outcome,[1],inactive
same,outcome,[3],inactive
same,Potency,[4],> 20.6 µM (inactive)
same,Potency,[5],> 20.6 µM (inactive)
same,Potency,[6],inactive
same,outcome,[7],inactive
same,"activity change, negative = inhibition",[8]; at 25.7 µM (top of the series),0.93% (inactive)
same,max response,[8]; [12],-15.8%
same,max response,[8]; [13],-14.8%
same,Potency,[9],inactive
CS(=O)(=O)Nc1cccc(-c2nc(Nc3ccc(F)cc3)c3ccccc3n2)c1,outcome,[1],inactive
same,Potency,[4],> 46 µM (inactive)
same,Potency,[5],> 46 µM (inactive)
same,Potency,[6],inactive
same,outcome,[7],inactive
same,"activity change, negative = inhibition",[8]; at 57.5 µM (top of the series),3.03% (inactive)
same,max response,[8]; [12],-21%
same,max response,[8]; [13],-26.1%
COc1ccccc1OC[C@H](O)CO,outcome,[1],inactive
same,outcome,[3],inactive
same,Potency,[6],inactive
same,outcome,[7],inactive
same,"activity change, negative = inhibition",[8]; at 25.7 µM (top of the series),-4.43% (inactive)
same,max response,[8]; [12],-24.7%
same,max response,[8]; [13],-36%
same,Potency,[9],inactive
same,outcome,[10],inactive
same,"activity, negative = inhibition",[11]; parasite line A,5.68% (inactive)
same,"activity, negative = inhibition",[11]; parasite line B,4.87% (inactive)
same,Potency,AS120,inactive
same,Potency,C2A,inactive
same,Potency,CP237,inactive
same,Potency,CP238,inactive
same,Potency,CP252,inactive
same,Potency,FAB9,inactive
same,Potency,HB3,inactive
same,Potency,JCK,inactive
same,Potency,PAD,inactive
NS(=O)(=O)c1cc2c(cc1Cl)N[C@@H](C(Cl)Cl)NS2(=O)=O,outcome,[1],inactive
same,outcome,[3],inactive
same,Potency,[6],inactive
same,outcome,[7],inactive
same,"activity change, negative = inhibition",[8]; at 25.7 µM (top of the series),-2.63% (inactive)
same,max response,[8]; [12],-19.9%
same,max response,[8]; [13],-19.9%
same,outcome,[10],inactive
same,"activity, negative = inhibition",[11]; parasite line A,-8.3% (inactive)
same,"activity, negative = inhibition",[11]; parasite line B,4.19% (inactive)
same,Potency,AS120,inactive
same,Potency,C2A,inactive
same,Potency,CP237,inactive
same,Potency,CP238,inactive
same,Potency,CP252,inactive
same,Potency,FAB9,inactive
same,Potency,HB3,inactive
same,Potency,JCK,inactive
same,Potency,PAD,inactive
